Measurements from PubChem BioAssay (NCI).
The panel holds about 79,000 compounds, 15% with a hit somewhere; the sample as a whole holds those more often. Activity calls are given as the source filed them. Cut-off read from the data, not from the text of the source: active = growth inhibition above about 70%; inactive = the rest.

Experiments:
[1] = NCI Yeast Anticancer Drug Screen. Data for the rad50 strain (AID 155);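 note: 0% = growth of vehicle-only cultures of the same strain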; conditions: S. cerevisiae rad50 strain growth inhibition, stronger effect = higher value
In short: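 Vehicle-treated cultures provide the reference for the growth inhibition reported for compound-exposed, repair-deficient yeast.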

[2] = NCI Yeast Anticancer Drug Screen. Data for the mec2-1 strain (AID 157); conditions: S. cerevisiae mec2-1 strain, stronger effect = higher value
In short: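 Using mec2-1 yeast: add compound, measure growth, express inhibition versus vehicle-treated cultures.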

[3] = NCI Yeast Anticancer Drug Screen. Data for the sgs1 mgt1 strain (AID 161);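 note: 0% = growth of cultures given vehicle only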; conditions: S. cerevisiae sgs1 mgt1 strain, stronger effect = higher value
In short: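 Growth of a repair-deficient yeast mutant was monitored after compound treatment and expressed as inhibition relative to vehicle-treated cultures.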

[4] = NCI Yeast Anticancer Drug Screen. Data for the cln2 rad14 strain (AID 165);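 note: 0% = growth equal to vehicle treated cultures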; conditions: S. cerevisiae cln2 rad14 strain, stronger effect = higher value
In short: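 Yeast strain cln2 rad14, bearing defects in cell cycle control and DNA repair, serves as the test system; values reflect growth inhibition compared with vehicle.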

[5] = NCI Yeast Anticancer Drug Screen. Data for the bub3 strain (AID 167); conditions: S. cerevisiae bub3 mutant strain, stronger effect = higher value
In short: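 Mutant yeast screening strain plus compound; vehicle-treated cultures serve as the 0% inhibition reference.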

[6] = NCI Yeast Anticancer Drug Screen. Data for the mlh1 rad18 strain (AID 175); conditions: S. cerevisiae mlh1 rad18 strain growth inhibition, stronger effect = higher value
In short: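 Steps: expose repair-defective yeast to compound; measure growth; express inhibition against vehicle-treated controls.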

[7] = at 5.0 µM (retest, dose inferred, filed as 0.5)
[8] = at 50.0 µM (retest, dose inferred, filed as 5.0)

Measured: growth inhibition

O=[N+]([O-])c1ccc(Cc2nc3ccccc3s2)cc1
active: [1]; [8] 82% | [2]; [8] 95% | [3]; [8] 96% | [5]; [8] 97% | [6]; [8] 93%
inactive: [1]; [7] 32% | [1]; at 50.0 µM 36.8% | [2]; [7] 27% | [2]; at 50.0 µM 14.2% | [3]; [7] 47% | [3]; at 50.0 µM 6.3% | [4]; [7] 32% | [4]; [8] 53% | [4]; at 50.0 µM 22.4% | [5]; [7] 41% | [5]; at 50.0 µM 65.4% | [6]; [7] 52% | [6]; at 50.0 µM 30.9%

Cc1ccc2c(ccc(CC(=S)[S-])[n+]2C)c1
active: [6]; at 50.0 µM 90.2%
inactive: [1]; [7] 10% | [1]; [8] 41% | [1]; at 50.0 µM 58.2% | [2]; [7] 11% | [2]; [8] 21% | [2]; at 50.0 µM 51.6% | [3]; [7] 11% | [3]; [8] 46% | [3]; at 50.0 µM 66.3% | [4]; [7] 10% | [4]; [8] 37% | [4]; at 50.0 µM 47.3% | [5]; [7] 3% | [5]; [8] 38% | [5]; at 50.0 µM 61.5% | [6]; [7] 4% | [6]; [8] 41%

CCC(CC)COC(=O)c1ccc(O)c(O)c1
inactive: [1]; [7] -6% | [2]; [7] -5% | [3]; [7] -2% | [3]; at 50.0 µM 48.1% | [4]; [7] -14% | [5]; [7] 1% | [6]; [7] -6%
active: [1]; [8] 91% | [1]; at 50.0 µM 98.8% | [2]; [8] 72% | [2]; at 50.0 µM 99.2% | [3]; [8] 91% | [4]; [8] 98% | [4]; at 50.0 µM 99.1% | [5]; [8] 99% | [5]; at 50.0 µM 99.1% | [6]; [8] 99% | [6]; at 50.0 µM 98.9%

CSc1ncnc2ncn(C3OC(CO)C(O)C3O)c12 (stereo unspecified)
inactive: [1]; [7] -16% | [1]; [8] -1% | [1]; at 50.0 µM 9.65% | [2]; [7] -15% | [2]; [8] -2% | [2]; at 50.0 µM 3.55% | [3]; [7] -11% | [3]; [8] 2% | [3]; at 50.0 µM 15.2% | [4]; [7] 2% | [4]; [8] -3% | [4]; at 50.0 µM 53% | [5]; [7] -10% | [5]; [8] -14% | [5]; at 50.0 µM -0.75% | [6]; [7] -7% | [6]; [8] -21% | [6]; at 50.0 µM 12.5%

C[C@]12CC[C@H](O)C[C@@H]1CC[C@@H]1[C@@H]2C(=O)C[C@]2(C)C3=CC(=O)O[C@H]3C[C@@H]12
active: [1]; [8] 97% | [1]; at 50.0 µM 98.2% | [2]; [8] 98% | [2]; at 50.0 µM 91% | [3]; [8] 98% | [3]; at 50.0 µM 94% | [4]; [8] 94% | [5]; [8] 97% | [5]; at 50.0 µM 92.6% | [6]; [8] 98% | [6]; at 50.0 µM 96.8%
inactive: [1]; [7] 40% | [2]; [7] 27% | [3]; [7] 32% | [4]; [7] -3% | [4]; at 50.0 µM 57.6% | [5]; [7] 11% | [6]; [7] 34%

CN(C(=S)c1ccccc1)c1ccccc1
active: [1]; at 50.0 µM 97.4% | [2]; at 50.0 µM 82% | [5]; at 50.0 µM 96.6% | [6]; at 50.0 µM 91.7%
inactive: [1]; [7] -166% | [1]; [8] -132% | [2]; [7] -45% | [2]; [8] -56% | [3]; [7] -63% | [3]; [8] -61% | [3]; at 50.0 µM 69.2% | [4]; [7] -61% | [4]; [8] -65% | [4]; at 50.0 µM 58.7% | [5]; [7] -81% | [5]; [8] -80% | [6]; [7] -150% | [6]; [8] -131%

Clc1ccc2c(NCCCCCCNc3ccnc4cc(Cl)ccc34)ccnc2c1
inactive: [1]; [7] 2% | [1]; at 50.0 µM 65.9% | [2]; [7] -3% | [3]; [7] -10% | [4]; [7] -2% | [5]; [7] -11% | [6]; [7] 12%
active: [1]; [8] 90% | [2]; [8] 98% | [2]; at 50.0 µM 92.4% | [3]; [8] 95% | [3]; at 50.0 µM 87.5% | [4]; [8] 75% | [4]; at 50.0 µM 72.4% | [5]; [8] 92% | [5]; at 50.0 µM 81.1% | [6]; [8] 97% | [6]; at 50.0 µM 95.8%

O=c1cccccc1O
inactive: [1]; [7] 14% | [2]; [7] 4% | [3]; [7] 8% | [4]; [7] 16% | [4]; [8] 62% | [5]; [7] 26% | [6]; [7] 13%
active: [1]; [8] 97% | [1]; at 50.0 µM 90.4% | [2]; [8] 100% | [2]; at 50.0 µM 91.7% | [3]; [8] 99% | [3]; at 50.0 µM 93.3% | [4]; at 50.0 µM 85.7% | [5]; [8] 97% | [5]; at 50.0 µM 91.5% | [6]; [8] 98% | [6]; at 50.0 µM 81.1%

CN(C)c1ccc(/C=C\c2c3ccccc3cc[n+]2[O-])cc1
inactive: [1]; [7] -4% | [1]; [8] -1% | [1]; at 50.0 µM 70% | [2]; [7] -5% | [2]; [8] 0% | [2]; at 50.0 µM 3% | [3]; [7] 0% | [3]; [8] -12% | [3]; at 50.0 µM 17.9% | [4]; [7] -5% | [4]; [8] -5% | [4]; at 50.0 µM -10.2% | [5]; [7] -6% | [5]; [8] -11% | [5]; at 50.0 µM 21% | [6]; [7] -10% | [6]; [8] 8% | [6]; at 50.0 µM 14.8%

Cc1ccc2c(c1)[n+]([O-])c(N)c(C#N)[n+]2[O-]
active: [1]; [8] 97% | [2]; [8] 98% | [3]; [8] 97% | [4]; [8] 98% | [5]; [8] 97% | [6]; [8] 96%
inactive: [1]; [7] 0% | [1]; at 50.0 µM 68.5% | [2]; [7] -22% | [2]; at 50.0 µM 25.8% | [3]; [7] -16% | [3]; at 50.0 µM 36.3% | [4]; [7] -26% | [4]; at 50.0 µM 15.8% | [5]; [7] -31% | [5]; at 50.0 µM 29.4% | [6]; [7] -48% | [6]; at 50.0 µM 62.4%

Nc1ncnc2c1c(-c1ccccc1)cn2-c1ccc(Cl)cc1
inactive: [1]; [7] 5% | [1]; [8] 26% | [1]; at 50.0 µM 22.2% | [2]; [7] 2% | [2]; [8] 10% | [2]; at 50.0 µM 15.5% | [3]; [7] 16% | [3]; [8] 61% | [4]; [7] 0% | [4]; [8] 17% | [4]; at 50.0 µM 42.8% | [5]; [7] 8% | [5]; [8] 5% | [5]; at 50.0 µM -17.4% | [6]; [7] 5% | [6]; [8] 23% | [6]; at 50.0 µM 14.8%
active: [3]; at 50.0 µM 71.8%

Cc1ccsc1/C=N/Nc1ccc2ccccc2n1
inactive: [1]; [7] 30% | [2]; [7] 20% | [2]; at 50.0 µM 59.5% | [3]; [7] 44% | [4]; [7] 47% | [4]; at 50.0 µM 50.6% | [5]; [7] 42% | [6]; [7] 25% | [6]; at 50.0 µM 23.4%
active: [1]; [8] 72% | [1]; at 50.0 µM 78% | [2]; [8] 74% | [3]; [8] 97% | [3]; at 50.0 µM 86.8% | [4]; [8] 91% | [5]; [8] 95% | [5]; at 50.0 µM 79% | [6]; [8] 84%
